Laboratory results: the supplement of paper PMC11732987, “Enantioselective OTUD7B fragment discovery through chemoproteomics screening and high-throughput optimisation” (Communications Chemistry, 2025)

What was measured:
Assay in all cases: log2 ratio of Biotin-Ahx-Ub-VS probe labelling (fragment/DMSO); higher = less target engagement (more negative = stronger competition), active = hit call of the paper (q ≤ 0.05, log2 ratio ≤ -1)
Settings in all cases: compound concentration: 200 uM; treatment time: 3 h
OTUD6B = biological target: T1, OTUD6B (UniProt Q8N6M0)
T1 sequence (whole entry): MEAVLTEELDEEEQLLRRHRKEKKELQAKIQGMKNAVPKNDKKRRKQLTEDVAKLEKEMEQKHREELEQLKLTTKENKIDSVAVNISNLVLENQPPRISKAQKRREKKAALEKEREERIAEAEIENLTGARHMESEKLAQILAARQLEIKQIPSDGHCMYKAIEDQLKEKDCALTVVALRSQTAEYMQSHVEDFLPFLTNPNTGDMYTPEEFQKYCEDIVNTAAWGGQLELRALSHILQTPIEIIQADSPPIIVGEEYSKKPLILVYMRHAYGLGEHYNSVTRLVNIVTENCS
Outline: (§1)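 HEK293T lysate (495 µg per sample, in Tris/CHAPS/IGEPAL buffer with protease inhibitors) was exposed in triplicate for 3 h to fragment at 200 µM or to vehicle, then to Biotin-Ahx-Ub-VS at 0.5 µM final for 1 h. Labelled DUBs were enriched on NeutrAvidin, digested with LysC and trypsin, and analysed by diaPASEF LC-MS/MS. Spectronaut label-free quantities were normalised to the global median, and values are average log2 ratios of fragment over vehicle from an unpaired t-test. Only proteins with ≥2 unique peptides were used.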

OTUD7B = biological target: T2, OTUD7B (UniProt Q6GQQ9)
T2 sequence (whole entry): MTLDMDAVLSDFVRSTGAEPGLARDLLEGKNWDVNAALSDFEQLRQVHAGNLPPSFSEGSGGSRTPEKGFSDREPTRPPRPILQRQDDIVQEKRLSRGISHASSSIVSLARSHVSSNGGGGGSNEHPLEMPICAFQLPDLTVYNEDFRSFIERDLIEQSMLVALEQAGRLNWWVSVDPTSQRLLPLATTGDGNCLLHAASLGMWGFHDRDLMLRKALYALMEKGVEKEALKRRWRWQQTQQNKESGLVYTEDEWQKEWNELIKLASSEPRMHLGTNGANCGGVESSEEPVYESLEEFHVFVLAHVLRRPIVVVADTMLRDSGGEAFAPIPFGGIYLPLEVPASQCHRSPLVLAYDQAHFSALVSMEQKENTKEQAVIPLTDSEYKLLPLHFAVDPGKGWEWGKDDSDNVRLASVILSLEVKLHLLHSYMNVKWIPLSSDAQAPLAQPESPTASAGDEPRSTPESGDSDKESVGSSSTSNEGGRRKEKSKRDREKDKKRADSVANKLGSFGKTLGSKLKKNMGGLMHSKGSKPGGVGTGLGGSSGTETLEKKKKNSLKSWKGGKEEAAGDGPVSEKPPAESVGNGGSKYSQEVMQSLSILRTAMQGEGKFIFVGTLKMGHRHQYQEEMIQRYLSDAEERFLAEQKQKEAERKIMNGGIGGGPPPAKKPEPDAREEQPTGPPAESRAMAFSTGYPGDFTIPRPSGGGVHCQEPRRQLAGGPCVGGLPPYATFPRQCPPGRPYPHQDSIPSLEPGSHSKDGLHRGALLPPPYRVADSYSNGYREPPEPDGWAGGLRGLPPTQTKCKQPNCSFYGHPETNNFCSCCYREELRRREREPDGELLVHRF
Outline: as §1

PRPF8 = PRPF8 (UniProt Q6P2Q9)
Outline: as §1

PSMD7 = biological target: T3, PSMD7 (UniProt P51665)
T3 sequence (whole entry): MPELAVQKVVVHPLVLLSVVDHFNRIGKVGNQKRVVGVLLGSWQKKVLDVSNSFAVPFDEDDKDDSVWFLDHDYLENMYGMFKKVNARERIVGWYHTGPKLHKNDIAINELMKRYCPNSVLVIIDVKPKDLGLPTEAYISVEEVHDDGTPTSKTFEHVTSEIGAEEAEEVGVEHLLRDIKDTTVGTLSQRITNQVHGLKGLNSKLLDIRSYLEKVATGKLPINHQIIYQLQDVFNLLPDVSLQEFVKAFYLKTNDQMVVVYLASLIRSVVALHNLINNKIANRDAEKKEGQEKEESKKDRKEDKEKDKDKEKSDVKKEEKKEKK
Outline: as §1

UCHL1 = UCHL1 (UniProt P09936)
Outline: as §1

UCHL3 = biological target: T4, UCHL3 (UniProt P15374)
T4 sequence (whole entry): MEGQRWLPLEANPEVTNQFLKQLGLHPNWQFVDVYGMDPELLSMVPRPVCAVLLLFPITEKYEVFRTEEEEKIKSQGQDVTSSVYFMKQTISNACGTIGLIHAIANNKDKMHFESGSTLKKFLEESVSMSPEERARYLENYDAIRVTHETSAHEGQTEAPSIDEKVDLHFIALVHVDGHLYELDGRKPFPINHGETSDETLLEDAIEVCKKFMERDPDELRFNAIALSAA
Outline: as §1

UCHL5 = biological target: T5, UCHL5 (UniProt Q9Y5K5)
T5 sequence (whole entry): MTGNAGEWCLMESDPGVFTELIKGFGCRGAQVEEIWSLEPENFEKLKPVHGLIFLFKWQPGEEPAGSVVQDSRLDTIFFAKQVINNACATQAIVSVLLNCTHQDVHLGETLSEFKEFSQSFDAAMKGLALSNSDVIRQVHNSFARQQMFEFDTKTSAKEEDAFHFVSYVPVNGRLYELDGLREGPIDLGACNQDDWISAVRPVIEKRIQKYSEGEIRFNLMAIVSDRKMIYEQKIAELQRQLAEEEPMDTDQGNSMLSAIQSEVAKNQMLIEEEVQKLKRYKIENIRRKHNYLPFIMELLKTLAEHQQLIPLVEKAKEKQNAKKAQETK
Outline: as §1

USP10 = USP10 (UniProt Q14694)
Outline: as §1

USP15 = biological target: T6, USP15 (UniProt Q9Y4E8)
T6 sequence (whole entry): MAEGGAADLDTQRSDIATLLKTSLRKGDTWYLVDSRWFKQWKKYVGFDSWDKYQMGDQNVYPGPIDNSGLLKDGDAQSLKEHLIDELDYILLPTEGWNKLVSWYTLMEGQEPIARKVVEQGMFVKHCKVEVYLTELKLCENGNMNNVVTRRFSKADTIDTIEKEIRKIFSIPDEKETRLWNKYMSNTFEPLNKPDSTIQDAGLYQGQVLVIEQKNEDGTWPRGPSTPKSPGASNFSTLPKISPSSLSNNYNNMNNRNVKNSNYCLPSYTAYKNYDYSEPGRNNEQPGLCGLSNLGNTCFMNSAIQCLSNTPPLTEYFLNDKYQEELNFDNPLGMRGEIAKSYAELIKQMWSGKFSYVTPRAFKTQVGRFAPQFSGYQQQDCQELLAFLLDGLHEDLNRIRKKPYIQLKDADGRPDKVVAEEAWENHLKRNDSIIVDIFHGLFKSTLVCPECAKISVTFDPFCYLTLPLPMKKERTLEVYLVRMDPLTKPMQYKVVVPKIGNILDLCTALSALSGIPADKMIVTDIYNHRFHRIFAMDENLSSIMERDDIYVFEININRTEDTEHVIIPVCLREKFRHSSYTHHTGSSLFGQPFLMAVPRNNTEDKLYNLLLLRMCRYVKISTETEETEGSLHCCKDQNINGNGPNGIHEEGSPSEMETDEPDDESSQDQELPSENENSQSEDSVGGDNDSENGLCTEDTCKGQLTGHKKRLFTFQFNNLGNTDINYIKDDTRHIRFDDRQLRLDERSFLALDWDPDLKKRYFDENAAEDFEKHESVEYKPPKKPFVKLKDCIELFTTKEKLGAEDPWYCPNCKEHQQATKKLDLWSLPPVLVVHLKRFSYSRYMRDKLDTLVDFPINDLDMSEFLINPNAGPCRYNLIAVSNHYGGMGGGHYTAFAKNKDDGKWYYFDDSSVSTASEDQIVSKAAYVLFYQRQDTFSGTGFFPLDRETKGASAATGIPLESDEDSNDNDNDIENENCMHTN
Outline: as §1

USP16 = USP16 (UniProt Q9Y5T5)
Outline: as §1

Measured: log2 ratio of Biotin-Ahx-Ub-VS probe labelling

USP16, sequence (Q9Y5T5 whole entry, looked up): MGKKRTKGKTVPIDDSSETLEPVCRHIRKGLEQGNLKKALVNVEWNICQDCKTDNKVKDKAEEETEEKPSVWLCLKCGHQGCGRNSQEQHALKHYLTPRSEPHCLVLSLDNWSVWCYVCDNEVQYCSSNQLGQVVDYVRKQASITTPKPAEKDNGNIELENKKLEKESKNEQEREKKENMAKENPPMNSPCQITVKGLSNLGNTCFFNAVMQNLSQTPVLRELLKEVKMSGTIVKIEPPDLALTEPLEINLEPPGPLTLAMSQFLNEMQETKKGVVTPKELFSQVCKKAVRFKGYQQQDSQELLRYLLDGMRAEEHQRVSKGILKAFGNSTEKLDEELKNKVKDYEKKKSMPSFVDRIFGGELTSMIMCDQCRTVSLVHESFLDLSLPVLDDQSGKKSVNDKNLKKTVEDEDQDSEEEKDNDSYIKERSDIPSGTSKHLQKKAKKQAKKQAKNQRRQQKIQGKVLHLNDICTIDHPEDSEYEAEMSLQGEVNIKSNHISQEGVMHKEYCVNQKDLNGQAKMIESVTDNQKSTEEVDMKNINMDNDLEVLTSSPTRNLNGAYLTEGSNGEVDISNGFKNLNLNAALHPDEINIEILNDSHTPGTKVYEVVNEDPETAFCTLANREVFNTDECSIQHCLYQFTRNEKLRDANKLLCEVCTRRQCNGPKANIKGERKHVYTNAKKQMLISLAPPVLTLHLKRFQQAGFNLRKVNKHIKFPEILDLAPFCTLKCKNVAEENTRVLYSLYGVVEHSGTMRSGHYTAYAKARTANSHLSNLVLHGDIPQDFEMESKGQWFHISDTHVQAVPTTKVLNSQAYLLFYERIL
UCHL1, sequence (P09936 whole entry, looked up): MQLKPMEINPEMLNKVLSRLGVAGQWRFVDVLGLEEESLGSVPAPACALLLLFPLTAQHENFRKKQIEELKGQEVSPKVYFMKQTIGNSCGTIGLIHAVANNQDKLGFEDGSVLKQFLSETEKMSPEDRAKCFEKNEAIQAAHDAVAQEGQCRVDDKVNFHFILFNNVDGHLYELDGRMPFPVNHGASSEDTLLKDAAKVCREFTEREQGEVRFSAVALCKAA
USP10, sequence (Q14694 whole entry): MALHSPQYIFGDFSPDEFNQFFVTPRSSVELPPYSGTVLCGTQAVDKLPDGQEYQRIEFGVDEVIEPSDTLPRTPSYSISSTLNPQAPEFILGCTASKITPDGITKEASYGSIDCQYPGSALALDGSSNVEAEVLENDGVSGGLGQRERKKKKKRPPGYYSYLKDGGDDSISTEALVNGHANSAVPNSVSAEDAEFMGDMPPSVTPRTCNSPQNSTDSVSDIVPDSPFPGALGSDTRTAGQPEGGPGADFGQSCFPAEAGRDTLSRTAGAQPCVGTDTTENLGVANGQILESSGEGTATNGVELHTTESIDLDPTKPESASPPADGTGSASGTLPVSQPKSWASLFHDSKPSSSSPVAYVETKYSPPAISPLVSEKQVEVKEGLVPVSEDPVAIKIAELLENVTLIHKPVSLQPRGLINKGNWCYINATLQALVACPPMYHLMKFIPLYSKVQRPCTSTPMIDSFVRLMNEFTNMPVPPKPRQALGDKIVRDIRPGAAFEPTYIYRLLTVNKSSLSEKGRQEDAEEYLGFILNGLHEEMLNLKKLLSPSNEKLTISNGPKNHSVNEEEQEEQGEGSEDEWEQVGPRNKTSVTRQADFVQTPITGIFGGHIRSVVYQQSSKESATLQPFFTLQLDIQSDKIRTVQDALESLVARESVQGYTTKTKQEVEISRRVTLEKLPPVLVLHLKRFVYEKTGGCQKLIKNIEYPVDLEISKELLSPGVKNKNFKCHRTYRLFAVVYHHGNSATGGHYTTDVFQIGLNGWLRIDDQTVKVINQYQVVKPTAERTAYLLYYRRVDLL

O=C(CCl)N1CCC(c2ccn[nH]2)C1 (stereo not given)
inactive: OTUD6B -0.234 | OTUD7B -0.648 | PRPF8 -0.154 | PSMD7 -0.294 | UCHL1 -0.579 | UCHL3 -0.0683 | UCHL5 -0.213 | USP10 -0.079 | USP15 -0.555 | USP16 -0.161
